Results published in PubChem BioAssay AID1159580 (chemical genetic matrix, 2015).
The campaign covered roughly 5,500 compounds. About 2,000 (36%) were called active. Inconclusive results (about 18%) are left out. Cut-off read from the data, not from the text of the source: active = normalized growth mostly below about 0.91 (no sharp cut-off); inconclusive = no clear call, values can overlap the other calls; inactive = mostly above about 0.92. Some of the results follow.

Experiment: chemical genetic growth profiling, strain panel (AID 1159580);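 note: tested at 20 µM; growth read once vehicle control cultures reached saturation at 30 °C; 1 = growth at the plate median or of vehicle wells; lower values mean less growth of the strain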
Conditions: S. cerevisiae deletion strains, growth OD

Measured: normalized growth

O=C(NCCc1ccncc1)c1ccc(Cl)c(Cl)c1
active: locus YLR113W, strain HOG1, stronger effect = lower value 0.756
inactive: locus YAR019C, strain CDC15, stronger effect = lower value 0.985 | locus YBL105C, strain PKC1, stronger effect = lower value 0.987 | locus YBR135W, strain CKS1, stronger effect = lower value 0.988 | locus YBR136W, strain MEC1, stronger effect = lower value 0.987 | locus YBR160W, strain CDC28, stronger effect = lower value 0.991 | locus YDL017W, strain CDC7, stronger effect = lower value 0.991 | locus YDL028C, strain MPS1, stronger effect = lower value 0.985 | locus YDL101C, strain DUN1, stronger effect = lower value 0.98 | locus YDL108W, strain KIN28, stronger effect = lower value 0.981 | locus YDL132W, strain cdc53, stronger effect = lower value 0.998 | locus YDL214C, strain PRR2, stronger effect = lower value 0.945 | locus YDR052C, strain DBF4, stronger effect = lower value 0.988 | locus YDR054C, strain cdc34, stronger effect = lower value 0.984 | locus YDR226W, strain ADK1, stronger effect = lower value 0.985 | locus YDR477W, strain SNF1, stronger effect = lower value 1.01 | locus YER123W, strain YCK3, stronger effect = lower value 0.877 | locus YER133W, strain GLC7, stronger effect = lower value 0.969 | locus YFL009W, strain cdc4, stronger effect = lower value 0.982 | locus YFL029C, strain CAK1, stronger effect = lower value 0.98 | locus YFR003C, strain YPI1, stronger effect = lower value 0.984 | locus YFR019W, strain FAB1, stronger effect = lower value 0.927 | locus YFR028C, strain CDC14, stronger effect = lower value 0.994 | locus YGR040W, strain KSS1, stronger effect = lower value 0.992 | locus YGR052W, strain FMP48, stronger effect = lower value 0.985 | locus YGR092W, strain DBF2, stronger effect = lower value 1 | locus YHR030C, strain SLT2, stronger effect = lower value 0.911 | locus YHR079C, strain IRE1, stronger effect = lower value 0.938 | locus YHR082C, strain KSP1, stronger effect = lower value 1.1 | locus YHR205W, strain SCH9, stronger effect = lower value 0.99 | locus YIL147C, strain SLN1, stronger effect = lower value 0.986 | locus YJL095W, strain BCK1, stronger effect = lower value 0.925 | locus YJL128C, strain PBS2, stronger effect = lower value 0.94 | locus YJL157C, strain FAR1, stronger effect = lower value 0.96 | locus YJR016C, strain ILV3, stronger effect = lower value 0.995 | locus YJR066W, strain TOR1 (second series), stronger effect = lower value 1.03 | locus YJR066W, strain TOR1, stronger effect = lower value 1.04 | locus YKL048C, strain ELM1, stronger effect = lower value 0.992 | locus YKL067W, strain YNK1, stronger effect = lower value 0.947 | locus YKL101W, strain HSL1, stronger effect = lower value 0.941 | locus YKL193C, strain SDS22, stronger effect = lower value 0.992 | locus YKL203C, strain TOR2, stronger effect = lower value 1.01 | locus YLR133W, strain CKI1, stronger effect = lower value 0.977 | locus YLR403W, strain SFP1, stronger effect = lower value 0.972 | locus YML070W, strain DAK1, stronger effect = lower value 0.941 | locus YMR001C, strain CDC5, stronger effect = lower value 0.989 | locus YMR205C, strain PFK2 (second series), stronger effect = lower value 0.978 | locus YMR277W, strain FCP1, stronger effect = lower value 0.989 | locus YNL006W, strain LST8, stronger effect = lower value 0.976 | locus YNL020C, strain ARK1, stronger effect = lower value 0.964 | locus YNL161W, strain CBK1, stronger effect = lower value 0.991 | locus YNL183C, strain NPR1, stronger effect = lower value 1.01 | locus YNL207W, strain RIO2, stronger effect = lower value 0.991 | locus YNL222W, strain SSU72, stronger effect = lower value 0.992 | locus YNL307C, strain MCK1 (second series), stronger effect = lower value 0.961 | locus YOL078W, strain AVO1, stronger effect = lower value 0.997 | locus YOL136C, strain PFK27, stronger effect = lower value 0.945 | locus YOR061W, strain CKA2, stronger effect = lower value 0.924 | locus YOR119C, strain RIO1, stronger effect = lower value 1.03 | locus YOR231W, strain MKK1, stronger effect = lower value 0.916 | locus YOR329C, strain SCD5, stronger effect = lower value 0.991 | locus YPL031C, strain PHO85, stronger effect = lower value 0.976 | locus YPL153C, strain RAD53, stronger effect = lower value 0.993 | locus YPL204W, strain HRR25, stronger effect = lower value 0.972 | locus YPL209C, strain IPL1, stronger effect = lower value 0.987 | locus YPL256C, strain CLN2, stronger effect = lower value 0.868 | locus YPR025C, strain CCL1, stronger effect = lower value 0.992 | locus YPR106W, strain ISR1, stronger effect = lower value 0.983 | locus YPR111W, strain DBF20, stronger effect = lower value 0.961 | strain NNK1, stronger effect = lower value 0.982 | strain TSCII, stronger effect = lower value 0.983
